This note sets out measurements from PubChem BioAssay.

Test [1] can be described thus: inhibitors of TNFa-induced NFkB p65 translocation, primary screen, imaging, HUVEC, MLSMR starter and 10KST1 sets (AID 438;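 active = inhibition above 20% together with a positive visual image hit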;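 note: compound added about 3h40 before a 20 min TNFalpha stimulation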;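 for inhibition: signal is the nuclear over cytoplasmic p65 intensity ratio per well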). The conditions noted are these: HUVEC TNFa-induced p65 nuclear translocation; cell count: measured here: nuclei count (cytotoxicity indicator), at 2.08 µM; inhibition: at 2 µM, stronger effect = higher value, 0% TNFa-plus-vehicle, 100% no-TNFa wells.
Test [2] in a line: reduction of polyQ htt aggregates in cells – imaging, exon1htt(103Q)mCFP cells, high-content imaging, primary screen (AID 483;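 active = visual image review flags a hit and inhibition of aggregation exceeds 20%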;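 note: compound exposure lasted 3 days before fixation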;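 for nuclei count: percent of the per-plate median nuclei count of sample wells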). The conditions noted are these: exon1htt(103Q)mCFP cell line, aggregate imaging, at 2 µM; inhibition of aggregation: stronger effect = higher value; nuclei count: measured here: cell count, toxicity.
The nature of test [3]: endothelial E-selectin expression blockers – imaging, HUVEC, immunofluorescence, MLSMR starter and 10KST1 sets, primary screen (AID 487;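 active = visually confirmed hit in the image check and inhibition above 20%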;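 for inhibition: signal is fraction of cell area covered by stained E-selectin grains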;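 for nuclei count: 100% = median nuclei count of all wells on the same plate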). The conditions noted are these: HUVEC TNFalpha-induced E-selectin immunofluorescence imaging, at 2 µM; inhibition: stronger effect = higher value; nuclei count: measured here: cell number, toxicity.
Test [4] concerns the target Voltage-gated potassium channel subunit beta-2 (Rattus norvegicus) (UniProt P62483). In words: inhibitors of rat Kvbeta2 reductase activity – biochemical, NADPH fluorescence, primary screen (AID 622;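 active = fluorescence slope higher than the sample average by over 3 SD, cut at about -0.22 in these data, passing the limit was not always enough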;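 note: slope of raw intensity against log time taken from 70 to 1610 s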). The conditions noted are these: recombinant KvBeta, 4-cyanobenzaldehyde reduction, at 10 µM, stronger effect = higher value.
For test [5] the target is unchanged. In words: enhancers of rat Kvbeta2 NADPH turnover – biochemical, NADPH fluorescence, primary screen (AID 623;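 active = NADPH fluorescence slope more negative than the mean of all samples by about 3 SD, 99.7% confidence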;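 note: fluorescence intensity change per second fitted from 20 to 320 s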). The conditions noted are these: Recombinant KvBeta, NADPH fluorescence decrease slope, 10 min; at 10 µM; stronger effect = lower value.
Test [6] has as its target Alpha-2C adrenergic receptor (Homo sapiens) (UniProt P18825). Nature of the test: compounds altering alpha2C-coupled GIRK flux – cell-based, HEK293 alpha2C/GIRK1/2, thallium flux, primary screen (AID 624;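 active = fluorescence slope after compound addition differing from the mean of all screened samples at 99.7% confidence, in either direction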;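 note: slope of fluorescence ratio to pre-addition baseline per second over 15 to 24 s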). The conditions noted are these: thallium flux BTC fluorescence, at 10 µM, actives lie on both sides.
Test [7] is described as follows: blockers of RIG-like receptor reporter activation – cell-based, Sendai virus stimulus, luciferase, 10K MLSCN set, TLR/RLR signaling modifier project, primary screen (AID 602276).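 Note: firefly luciferase from ISG56 promoter only with Renilla not read in this screen; 0% = Sendai virus plus DMSO and 100% = medium plus DMSO without virus.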 The conditions noted are these: HEK293 RL24 IRF3 luciferase reporter, at 10 µM, stronger effect = higher value.
Test [8] in a line: TLR3 IRF3 reporter activation blockers – cell-based, poly I:C stimulus, luciferase, 10K MLSCN set, primary screen (AID 602277;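 active = inhibition of the reporter signal at or above 50%; inactive = inhibition below 50%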). The conditions noted are these: HEK293-TLR3 RL24 IRF3 luciferase reporter, at 10 µM, stronger effect = higher value. (In general: Reporter assays use an easily measured gene product as a stand-in for the process of interest.)

Active and inactive are the calls of the source.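 Rule for the calls, unless noted: active = inhibition at or above 50% at 10 µM; inactive = inhibition below 50%.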

Sequence of Voltage-gated potassium channel subunit beta-2 (Rattus norvegicus) (P62483 whole entry, looked up): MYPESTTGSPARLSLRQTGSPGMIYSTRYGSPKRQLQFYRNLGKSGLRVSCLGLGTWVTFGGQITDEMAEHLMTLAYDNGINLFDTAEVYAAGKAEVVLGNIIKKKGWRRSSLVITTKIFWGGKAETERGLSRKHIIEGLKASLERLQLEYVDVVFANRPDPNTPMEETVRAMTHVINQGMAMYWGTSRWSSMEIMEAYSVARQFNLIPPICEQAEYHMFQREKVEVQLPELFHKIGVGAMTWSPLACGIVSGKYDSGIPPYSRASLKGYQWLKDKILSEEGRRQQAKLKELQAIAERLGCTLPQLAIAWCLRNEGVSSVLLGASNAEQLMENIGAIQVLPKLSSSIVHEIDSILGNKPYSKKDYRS
Sequence of Alpha-2C adrenergic receptor (Homo sapiens) (P18825 whole entry, looked up): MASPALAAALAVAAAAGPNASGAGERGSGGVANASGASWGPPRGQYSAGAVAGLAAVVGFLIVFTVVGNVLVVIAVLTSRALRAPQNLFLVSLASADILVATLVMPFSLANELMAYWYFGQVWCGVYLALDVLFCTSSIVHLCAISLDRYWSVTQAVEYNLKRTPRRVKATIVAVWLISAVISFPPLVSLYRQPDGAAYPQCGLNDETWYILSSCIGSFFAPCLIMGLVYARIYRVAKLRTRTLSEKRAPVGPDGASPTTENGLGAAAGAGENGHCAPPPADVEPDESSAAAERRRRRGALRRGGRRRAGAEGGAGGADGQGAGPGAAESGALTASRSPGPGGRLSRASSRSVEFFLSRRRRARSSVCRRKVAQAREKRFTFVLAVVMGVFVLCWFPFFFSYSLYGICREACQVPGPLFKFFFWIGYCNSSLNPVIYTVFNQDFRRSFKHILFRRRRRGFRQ

One may read the inhibition as the drop in the measured response relative to a control, in per cent. For the molecule `O=C(CN1C(=O)COCC1=O)N1CCOCC1`, the cell count in test [1] amounted to 377. Also, the inhibition in test [1] is -7% (inactive); in test [3] it was -35.1% (inactive); in test [7], 9.66% (inactive); in test [8] it was 23.7% (inactive). The inhibition of aggregation in test [2] was 11.7% (inactive). For the same molecule, the nuclei count in test [2] worked out at 108%; in test [3], 112%. Besides, the fluorescence slope in test [4] is -0.422 (inactive). In addition, in test [5], the NADPH fluorescence slope was -0.00011 (inactive). In test [6], the slope is 0.00596 (inactive).

`CC(C)C(c1nnnn1C1CCCC1)N1CCN(C(=O)c2ccco2)CC1` (stereo not drawn): the cell count in test [1] was found to be 426. Also, the inhibition in test [1] is 9.7% (inactive); in test [3], -101% (inactive); in test [7], -4.43% (inactive); in test [8], 4.27% (inactive). The inhibition of aggregation in test [2] was -33.8% (inactive). Also, the nuclei count in test [2] turned out to be 67.7%; in test [3] it was 115%. In test [4], the fluorescence slope was -0.566 (inactive). The NADPH fluorescence slope in test [5] was -1.1e-05 (inactive). In addition, in test [6], the slope was 0.00617 (inactive).

In the case of `COc1cc(NC(=O)CC(C)C)ccc1NC(=O)c1ccco1`, the cell count in test [1] amounted to 612. The inhibition in test [1] is -6% (inactive); in test [3], 44.4% (inactive); in test [7], -64.3% (inactive); in test [8] it was -135% (inactive). In addition, the inhibition of aggregation in test [2] is 10.4% (inactive). Also, the nuclei count worked out at 93.3% in test [2] and 47.6% in test [3]. The fluorescence slope in test [4] is -0.605 (inactive). Further, the NADPH fluorescence slope in test [5] is 1e-05 (inactive). Further, the slope in test [6] was 0.00539 (inactive).

Regarding `COCCn1nnnc1C(c1cc2ccc(OC)cc2[nH]c1=O)N1CCc2ccccc2C1` (stereo not drawn), the cell count in test [1] turned out to be 454. Also, the inhibition in test [1] was 7.5% (inactive); in test [3], -43% (inactive); in test [7], 29.3% (inactive); in test [8], 37.8% (inactive). Further, the inhibition of aggregation in test [2] is -1.5% (inactive). For the same molecule, the nuclei count in test [2] was 86.9%; in test [3] it was 95.9%. The fluorescence slope in test [4] was -0.503 (inactive). The NADPH fluorescence slope in test [5] was -1.3e-05 (inactive). Also, in test [6], the slope is 0.00527 (inactive).

Regarding `COC1CCCCC1NS(=O)(=O)c1ccccc1` (stereo not drawn), the cell count in test [1] worked out at 317. Besides, the inhibition in test [1] was 1.4% (inactive); in test [3], 19.4% (inactive); in test [7] it was 11.1% (inactive); in test [8], 27.4% (inactive). Further, the inhibition of aggregation in test [2] was 12.2% (inactive). For the same molecule, the nuclei count was 113% in test [2] and 114% in test [3]. In test [4], the fluorescence slope was -0.312 (inactive). In addition, in test [5], the NADPH fluorescence slope is -3.1e-06 (inactive). Further, in test [6], the slope was 0.00597 (inactive).

With `CCOC(=O)N1CCC(NC(=O)Cc2ccc(-n3c(=O)[nH]c4ccccc4c3=O)cc2)CC1`, the cell count in test [1] is 753. In addition, the inhibition in test [1] is -5.8% (inactive); in test [3] it was -35.8% (inactive); in test [7], 0.617% (inactive); in test [8] it was -10.4% (inactive). In addition, the inhibition of aggregation in test [2] was -8.3% (inactive). Moreover, the nuclei count in test [2] is 112%; in test [3], 115%. The fluorescence slope in test [4] is -0.527 (inactive). The NADPH fluorescence slope in test [5] is -1.5e-05 (inactive). Moreover, the slope in test [6] is 0.00585 (inactive).

Take `COc1ccc(-n2c(Cc3cccn3C)nnc2SCC(=O)Nc2cccc(Cl)c2)cc1`: the cell count in test [1] worked out at 583. Besides, the inhibition in test [1] is 36.1% (active); in test [3], 1.8% (inactive); in test [7], -2.83% (inactive); in test [8] it was 19.5% (inactive). Further, the inhibition of aggregation in test [2] was 22.4% (inactive). Further, the nuclei count in test [2] amounted to 85.2%; in test [3] it was 116%. In addition, in test [4], the fluorescence slope was -0.609 (inactive). The NADPH fluorescence slope in test [5] is 1.6e-05 (inactive). Further, the slope in test [6] is 0.00706 (inactive).

Turning to `CC1=C(C(=O)OC(C)C)C(c2cccc(F)c2)n2ncnc2N1` (stereo not drawn), the cell count in test [1] amounted to 752. Further, the inhibition is 0% (inactive) in test [1], -76.3% (inactive) in test [3], -7.13% (inactive) in test [7] and 22.1% (inactive) in test [8]. Moreover, the inhibition of aggregation in test [2] is 19% (inactive). Further, the nuclei count is 95.5% in test [2] and 114% in test [3]. Also, the fluorescence slope in test [4] is -0.6 (inactive). The NADPH fluorescence slope in test [5] was 1.6e-05 (inactive). Moreover, the slope in test [6] is 0.00586 (inactive).

Turning to `CCOc1cc2[nH]c(=S)n(CC3CCCO3)c(=O)c2cc1OCC` (stereo not drawn), the cell count in test [1] was 317. For the same molecule, the inhibition in test [1] is -0.5% (inactive); in test [3] it was -51.1% (inactive); in test [7] it was -8.82% (inactive); in test [8] it was 15.8% (inactive). The inhibition of aggregation in test [2] is 1% (inactive). For the same molecule, the nuclei count was 104% in test [2] and 115% in test [3]. The fluorescence slope in test [4] is -0.491 (inactive). In test [5], the NADPH fluorescence slope is 4e-05 (inactive). In addition, the slope in test [6] is 0.00618 (inactive).

In the case of `C=CCn1c(Cc2cccs2)nnc1SCC(=O)Nc1ccc(OC)c(OC)c1`, in test [1], the cell count stood at 268. Besides, the inhibition was 4% (inactive) in test [1], -26.5% (inactive) in test [3], 13.5% (inactive) in test [7] and 26.6% (inactive) in test [8]. For the same molecule, the inhibition of aggregation in test [2] is 19.5% (inactive). Also, the figures for the nuclei count in test [2] and in test [3] were 87.7% and 134%, respectively. For the same molecule, the fluorescence slope in test [4] was -0.445 (inactive). Further, in test [5], the NADPH fluorescence slope is -1.9e-05 (inactive). The slope in test [6] was 0.00229 (inactive).

On to `O=C(COC(=O)c1cnccn1)Nc1ccc2c(c1)OCO2`, for which, in test [1], the cell count turned out to be 589. For the same molecule, the inhibition is 7.8% (inactive) in test [1], -56.6% (inactive) in test [3], 5.28% (inactive) in test [7] and 21.1% (inactive) in test [8]. For the same molecule, the inhibition of aggregation in test [2] was -8% (inactive). Moreover, the results for the nuclei count in test [2] and in test [3] were 103% and 105%, respectively. Further, in test [4], the fluorescence slope was -0.484 (inactive). Besides, in test [5], the NADPH fluorescence slope is -2.2e-05 (inactive). For the same molecule, in test [6], the slope was 0.00566 (inactive).

With `CC(C)(CO)NC(=O)CCCOc1ccc(Cl)cc1Cl`, in test [1], the cell count stood at 397. The inhibition in test [1] was -4.9% (inactive); in test [3], 35.5% (inactive); in test [7] it was -27.2% (inactive); in test [8] it was -47.8% (inactive). The inhibition of aggregation in test [2] is 6.2% (inactive). The nuclei count in test [2] turned out to be 97.4%; in test [3], 98.8%. Moreover, in test [4], the fluorescence slope is -0.431 (inactive). In addition, the NADPH fluorescence slope in test [5] is -2.6e-05 (inactive). The slope in test [6] was 0.00385 (inactive).

For `CCc1cc2c(=O)c(-c3nc4ccccc4[nH]3)coc2c(CN2CCC(C)CC2)c1O`, the cell count in test [1] came out at 708. Moreover, the inhibition in test [1] is -7.9% (inactive); in test [3], 15.3% (inactive); in test [7] it was 7.38% (inactive); in test [8] it was 5.36% (inactive). In addition, the inhibition of aggregation in test [2] is 11.5% (inactive). Also, the nuclei count was 102% in test [2] and 107% in test [3]. Moreover, in test [4], the fluorescence slope was -0.552 (inactive). The NADPH fluorescence slope in test [5] is -3.1e-05 (inactive). In test [6], the slope is 0.00554 (inactive).
